Here are results for 62 compounds from PubChem BioAssay AID504339 (National Center for Advancing Translational Sciences (NCATS), 2011).

Each structure is given as a SMILES string. In all, about 390,000 compounds went through this assay and about 17,000 (4.4%) were called active. Inconclusive results (about 8%) are left out. This is one part of a sample in which actives are shown more often than they occur. A number with no mark means an inactive call. The call rests on the fitted dose curve; in most records, active means well fitted inhibition curve with a large enough effect; inconclusive means small, poorly fitted or top-dose-only effect; inactive means no such curve, though single readings can be large or run the other way.
On the % scale 0 is the no-effect control and ±100 the full control effect; potency means the concentration at half of the fitted maximal effect.

For the assay, the target named is Lysine-specific demethylase 4A (Homo sapiens) (UniProt O75164). In words: qHTS Assay for Inhibitors of JMJD2A-Tudor Domain. Further: nearly all actives have a fitted effect of over 50% in size. To be noted: AlphaScreen JMJD2A-Tudor / H3K4me3 peptide binding; series mostly up to 114 µM; activity change, negative = inhibition: at the top concentration. A general note: In qHTS, concentration-response curves come from the screen itself.
Chain of Lysine-specific demethylase 4A (Homo sapiens) (O75164 whole entry, looked up, the tested form may be a part): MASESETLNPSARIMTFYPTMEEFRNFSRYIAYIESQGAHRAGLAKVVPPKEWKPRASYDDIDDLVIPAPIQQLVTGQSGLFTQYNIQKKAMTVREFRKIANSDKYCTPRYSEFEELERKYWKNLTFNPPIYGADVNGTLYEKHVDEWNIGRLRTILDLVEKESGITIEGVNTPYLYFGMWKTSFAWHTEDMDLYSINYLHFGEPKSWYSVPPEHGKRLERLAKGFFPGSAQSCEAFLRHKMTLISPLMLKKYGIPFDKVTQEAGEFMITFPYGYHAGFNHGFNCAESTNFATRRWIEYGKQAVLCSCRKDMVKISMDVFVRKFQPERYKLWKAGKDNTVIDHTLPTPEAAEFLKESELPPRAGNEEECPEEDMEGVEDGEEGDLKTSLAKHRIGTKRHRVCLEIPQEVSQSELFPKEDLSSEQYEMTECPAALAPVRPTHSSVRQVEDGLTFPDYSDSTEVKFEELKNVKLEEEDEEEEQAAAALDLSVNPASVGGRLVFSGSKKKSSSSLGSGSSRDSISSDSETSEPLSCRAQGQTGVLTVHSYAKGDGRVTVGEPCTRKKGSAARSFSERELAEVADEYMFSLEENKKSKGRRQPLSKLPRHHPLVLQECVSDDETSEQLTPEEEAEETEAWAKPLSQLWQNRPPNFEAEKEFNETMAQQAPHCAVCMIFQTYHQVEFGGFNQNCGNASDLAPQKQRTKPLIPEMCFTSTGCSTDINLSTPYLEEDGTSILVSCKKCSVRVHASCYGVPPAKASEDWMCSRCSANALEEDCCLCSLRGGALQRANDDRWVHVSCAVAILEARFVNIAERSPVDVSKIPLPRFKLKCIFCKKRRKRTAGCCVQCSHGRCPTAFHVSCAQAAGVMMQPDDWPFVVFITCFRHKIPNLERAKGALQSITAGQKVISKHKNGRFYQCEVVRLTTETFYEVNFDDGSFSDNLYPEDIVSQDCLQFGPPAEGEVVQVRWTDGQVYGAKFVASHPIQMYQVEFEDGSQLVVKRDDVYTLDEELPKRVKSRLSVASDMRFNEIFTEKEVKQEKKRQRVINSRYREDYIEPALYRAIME
Take `COc1ccc(Nc2cc(=O)oc3ccccc23)cc1`: the “activity change, negative = inhibition” value is -22%.

For `Cc1c(C)n2c(SCC(=O)NC3CCCC3)nnc2[nH]c1=O`, the Potency is 14.1 µM (active).

In the case of `COc1ccc(CNC(=O)CSc2n[nH]c(N)n2)cc1OC`, the “activity change, negative = inhibition” value was -7.77%.

As to `COc1ccccc1C(=O)Nc1ccc(Nc2ccccc2)cc1`, the “activity change, negative = inhibition” value is 3.79%.

For the compound `Cc1ccc2oc(C(=O)Nc3ccc(S(=O)(=O)N4CCCCCC4)cc3)cc(=O)c2c1`, the “activity change, negative = inhibition” value is -14.2%.

In the case of `COc1cc(N2C(=O)CSC2=S)cc(OC)c1OC`, the “activity change, negative = inhibition” value was -5.37%.

For `COC(=O)c1ccccc1S(=O)(=O)Nc1ccc(OC)cc1`, the “activity change, negative = inhibition” value is -26.2%.

For `CCOc1ccc2oc(=O)cc(CN3CCN(C(=O)c4ccc(F)cc4)CC3)c2c1`, the “activity change, negative = inhibition” value was -17.9%.

`CN(c1ccc2nc3ccccc3c(=O)n2n1)C1CCCCC1`: the “activity change, negative = inhibition” value is 4.35%.

For `CCOc1cc(C(=O)NCCc2csc3nc(-c4ccc(C)cc4)nn23)cc(OCC)c1OCC`, the “activity change, negative = inhibition” value was 3.3%.

On to `CCN(CCCNC(=O)Cn1ncc2c3ccccc3n(C)c2c1=O)Cc1ccccc1`, for which the “activity change, negative = inhibition” value is -12.1%.

Turning to `CCc1ccc2ncc3c(-c4ccc(C)cc4)nn(CC(=O)NCc4ccccc4)c3c2c1`, the “activity change, negative = inhibition” value was -23.7%.

With `Cc1cccc(C(=O)Nc2ccc(S(=O)(=O)N3CCCCC3c3cccnc3)cc2)c1` (configuration not stated), the “activity change, negative = inhibition” value is -14.2%.

Regarding `CCOc1ccccc1C(=O)NC1(C(F)(F)F)C(=O)Nc2c1c(=O)[nH]c(=O)n2-c1ccc(F)cc1` (configuration not stated), the “activity change, negative = inhibition” value is 2.41%.

Take `Cc1nc2ccccc2nc1N/N=C/c1ccc(O)cc1O`: the Potency is 14.1 µM (active).

As for `Cc1ccc(S(=O)(=O)N2CCN(C(=O)N3CCOCC3)CC2)c(C)c1`, the “activity change, negative = inhibition” value is -0.328%.

On to `CC(C)Cn1c(C2CC(=O)N(c3ccccc3Cl)C2)nc2ccccc21` (configuration not stated), for which the “activity change, negative = inhibition” value was -2.01%.

For the compound `COc1ccccc1-n1ccnc1SCC(=O)NC(C)(C)C`, the “activity change, negative = inhibition” value is -6.01%.

For `Cc1ccc(CN2CCC(CNC(=O)c3cnn(-c4ccc(C)cc4)c3C3CCN(C(=O)OC(C)(C)C)CC3)CC2)cc1`, the “activity change, negative = inhibition” value is -28.8%.

Take `CCOC(=O)c1c(C)[nH]c(C)c1S(=O)(=O)N1CCC(C(=O)Nc2ccc(C)c(Cl)c2)CC1`: the “activity change, negative = inhibition” value was 1.95%.

For the compound `Cc1ccc(NC(=O)Cn2cnc3nc4c(cc3c2=O)CCCC4)cc1Cl`, the “activity change, negative = inhibition” value was 4.15%.

Regarding `Cc1ccc(C)c(N2CCN(C(=O)Cc3c(C(=O)O)c(C)cn3C)CC2)c1`, the “activity change, negative = inhibition” value was -20.3%.

Turning to `O=C1CSC(=S)N1c1ccc(O)cc1`, the “activity change, negative = inhibition” value is -1.99%.

As for `COc1ccc(CCNC(=O)c2cnc3sc(N4CCCCCC4)nn3c2=O)cc1OC`, the “activity change, negative = inhibition” value was -12.7%.

Take `C=C1c2c(Cl)ccc(O)c2C(O)=C2C(=O)[C@]3(O)C(O)=C(C(N)=O)C(=O)[C@@H](N(C)C)[C@@H]3[C@@H](O)C12` (some centres not stated): the Potency is 2 µM (active).

As for `COc1cccc(CNC(=O)Cn2ncn3c(cc4ccccc43)c2=O)c1`, the “activity change, negative = inhibition” value is -13.5%.

With `O=C(NC1CC(=O)N(c2ccccc2)C1)c1ccco1` (configuration not stated), the “activity change, negative = inhibition” value was -14%.

In the case of `COc1ccc(OC)c(NC(=O)CN(C)CCOc2ccc(Br)cc2)c1`, the “activity change, negative = inhibition” value is -21.7%.

On to `O=[N+]([O-])c1ccc(N/N=C2/CCCCC2c2ccccn2)c([N+](=O)[O-])c1` (configuration not stated), for which the Potency is 31.6 µM (active).

Take `Cc1ccc(-c2nnc3c4ccccc4c(C)nn23)cc1NC(=O)c1cccc(Br)c1`: the “activity change, negative = inhibition” value was -3.78%.

As for `Cc1cc(/C=C2\SC(=O)N(C)C2=O)c(C)n1-c1cccc(C(=O)O)c1`, the Potency was 56.2 µM (active).

Take `CCCN(CCC)S(=O)(=O)c1ccc(C(=O)Nc2sc3c(c2C(=O)OC)CCN(CC)C3)cc1`: the “activity change, negative = inhibition” value was -9.17%.

As to `CCc1ccc(NC(=O)N2CCN(C(=O)c3nsc4ccccc34)CC2)cc1`, the “activity change, negative = inhibition” value was -27.9%.

On to `CC(OC(=O)c1ccc2ccccc2n1)C(=O)c1ccccc1` (configuration not stated), for which the activity change, negative = inhibition is -2.94% [at 11.4 µM].

With `COc1ccc(CNC(=O)CN(Cc2ccc(Cl)cc2)S(C)(=O)=O)cc1`, the activity change, negative = inhibition was -6.03% [at 57.1 µM].

As to `CCCc1nn2c(=O)cc(COC(=O)c3ccc(NC(=O)C(C)Oc4ccccc4)cc3)nc2s1` (configuration not stated), the “activity change, negative = inhibition” value is -12.6%.

`Cc1ccc(NC(=S)NCCc2ccc(Cl)cc2)c(C)c1`: the “activity change, negative = inhibition” value is -19.4%.

For `Cc1ccc(NS(=O)(=O)c2cc3c(cc2Br)NC(=O)CO3)cc1C`, the “activity change, negative = inhibition” value is -12.9%.

As to `Cc1c(CN2CCC(CO)(CCOc3ccccc3)CC2)[nH]c2ccc(Cl)cc12`, the Potency was 50.1 µM (active).

For the compound `Cc1ccc(Nc2nc3ccccc3nc2-n2nc(C)cc2C)c(Cl)c1`, the “activity change, negative = inhibition” value was 51%.

With `NNc1nc2c(Cl)cccc2s1`, the Potency is 63.1 µM (active).

Take `CN(CC(=O)Nc1cccc(C(F)(F)F)c1)S(=O)(=O)c1cccs1`: the “activity change, negative = inhibition” value is 0.683%.

For `Cc1ccc(O)c(NC(=O)CCS(=O)(=O)c2nc(-c3ccc4c(c3)OCO4)cc(C(F)(F)F)n2)c1`, the “activity change, negative = inhibition” value is -25.6%.

As to `CCOc1ccc(-c2nnn(CC(=O)N3CCN(c4ccc(OC)cc4)CC3)n2)cc1OCC`, the “activity change, negative = inhibition” value was -19%.

`CCCN(CCC)CCCNC(=O)Cn1ncc2c3ccccc3n(Cc3ccccc3)c2c1=O`: the “activity change, negative = inhibition” value is -10.4%.

Take `Cc1ccc(S(=O)(=O)N2CCN(c3nc(-n4cnc5ccccc54)nc4ccccc34)CC2)cc1`: the “activity change, negative = inhibition” value was -23.4%.

For the compound `COc1ccc(N2CCN(Cc3nnc(-c4ccccc4)o3)CC2)cc1`, the “activity change, negative = inhibition” value was -22.4%.

Take `O=C(COc1ccccc1Cl)N1CCCCCCC1`: the “activity change, negative = inhibition” value was -8.16%.

`CCc1ccc(NC(=O)c2cc(S(=O)(=O)NC3CCCCCC3)ccc2F)cc1`: the “activity change, negative = inhibition” value was -16.5%.

For the compound `COc1cccc(CNCc2c(C(=O)O)n(Cc3ccc(C)cc3)c3cc(C)ccc23)c1OC`, the “activity change, negative = inhibition” value is -27.8%.

For `Cc1ccc(Cl)cc1N1CCN(S(=O)(=O)c2cc3[nH]c(=O)c(=O)[nH]c3cc2C)CC1`, the “activity change, negative = inhibition” value was -28.7%.

Take `CCOc1ccccc1/C=N/Nc1nc2ccccc2o1`: the Potency was 17.8 µM (active).

For `Cc1ccccc1C(=O)Nc1nnc(S(=O)(=O)N(C)c2ccc(Cl)cc2)s1`, the “activity change, negative = inhibition” value is 2.96%.

With `COCCCNC(=O)[C@H]1N2C(=O)c3ccccc3C2SC1(C)C` (some centres not stated), the Potency is 22.4 µM (active).

Consider `COc1cccc(C(=O)NC2(C(F)(F)F)C(=O)Nc3c2c(=O)[nH]c(=O)n3-c2ccc(C)cc2)c1` (configuration not stated), for which the “activity change, negative = inhibition” value was -7.22%.

Regarding `Cc1cc(C)nc(Nc2n[nH]c(-c3ccccc3N)n2)n1`, the Potency is 2.24 µM (active).

`CCCCN(C)CCCNC(=O)CN1N=C(c2ccc(OC)cc2)CCC1=O`: the “activity change, negative = inhibition” value is -2.24%.

Consider `Cc1nnc(N/N=C/c2ccccn2)[nH]c1=O`, for which the Potency was 20 µM (active).

Take `COc1ccc(OC)c(CNC(=O)Cn2nc(C)c3c(C)n(-c4ccccc4)nc3c2=O)c1`: the “activity change, negative = inhibition” value was 0.345%.

As to `CCc1ccccc1NC(=O)N1CCC2(CC1)Oc1ccccc1C(=O)N2Cc1ccccc1F`, the “activity change, negative = inhibition” value was -9.82%.

With `CCCN1CCN(CCCNC(=O)c2cnn(-c3ccc(C)cc3)c2-n2cccc2)CC1`, the “activity change, negative = inhibition” value is -21.7%.

Consider `COc1ccc(N2CCN(c3ccc([N+](=O)[O-])cc3Cl)CC2)cc1`, for which the “activity change, negative = inhibition” value was -10.3%.
